Values joined by “and” are separate entries in the source; they are usually repeats but may differ in a detail not shown here. Identical values can stand only once. The panel holds about 79,000 compounds, 15% with a hit somewhere; the sample as a whole holds those more often. Values without a mark were called inactive. Active and inactive are the calls of the source. No stated cut-off is given here; in the data, active means growth inhibition above about 70%; inactive means the rest.

Assay [1] in a line: NCI Yeast Anticancer Drug Screen. Data for the rad50 strain (AID 155).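 Further: 0% = growth of vehicle-only cultures of the same strain.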 Particulars: S. cerevisiae rad50 strain growth inhibition, hits give high values. The gist of the method:
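Compounds were tested on a yeast strain with an engineered DNA damage repair alteration; the reported value is growth inhibition normalised to vehicle treatment.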

Assay [2] is described as follows: NCI Yeast Anticancer Drug Screen. Data for the mec2-1 strain (AID 157). The following applies: S. cerevisiae mec2-1 strain, hits give high values. The gist of the method: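 Readout is yeast growth inhibition, normalised to vehicle-treated controls, in the mec2-1 strain exposed to compound.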
Assay [3] in a line: NCI Yeast Anticancer Drug Screen. Data for the sgs1 mgt1 strain (AID 161).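 Further: 0% = growth of cultures given vehicle only.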 Particulars: S. cerevisiae sgs1 mgt1 strain, hits give high values. A digest of the protocol:
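Yeast cells carrying a defined DNA-repair defect were exposed to test compounds. Growth inhibition was measured relative to vehicle-treated controls.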

Assay [4] can be described thus: NCI Yeast Anticancer Drug Screen. Data for the cln2 rad14 strain (AID 165).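 Further: 0% = growth equal to vehicle treated cultures.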 The following applies: S. cerevisiae cln2 rad14 strain, hits give high values. A digest of the protocol: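 Relative to vehicle controls, growth inhibition of compound-treated cln2 rad14 yeast was recorded.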
The nature of assay [5]: NCI Yeast Anticancer Drug Screen. Data for the mlh1 rad18 strain (AID 175). The following applies: S. cerevisiae mlh1 rad18 strain growth inhibition, hits give high values. A digest of the protocol: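 Test agents were incubated with a yeast strain of defined genotype (DNA damage repair defect). Inhibition of growth was derived by comparison with vehicle-exposed cultures.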

A short description of assay [6]: NCI Yeast Anticancer Drug Screen. Data for the bub3 strain (AID 167). The following applies: S. cerevisiae bub3 mutant strain, hits give high values. A digest of the protocol: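 Growth of a checkpoint-deficient yeast mutant is measured after compound exposure. Values represent inhibition relative to vehicle.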
The mark [7] stands for this setting: at 5.0 µM (retest, dose inferred, filed as 0.5).
The mark [8] stands for this setting: at 50.0 µM (retest, dose inferred, filed as 5.0).

For the compound `O=C1CC2(CCCC2)C(=O)N1c1ccc(N2C(=O)CC3(CCCC3)C2=O)cc1`, the growth inhibition is 3% in assay [1] (setting [7]); -10% in assay [1] (setting [8]); -11.8% in assay [1] (at 50.0 µM); -3% in assay [2] (setting [7]); -12% in assay [2] (setting [8]); 6.95% in assay [2] (at 50.0 µM). In addition, the growth inhibition was -1% in assay [3] (setting [7]); -7% in assay [3] (setting [8]); -22.4% in assay [3] (at 50.0 µM); -5% in assay [4] (setting [7]); -7% in assay [4] (setting [8]); 44.1% in assay [4] (at 50.0 µM). Moreover, the growth inhibition in assay [5] (setting [7]) is 1%; in assay [5] (setting [8]) it was -5%; in assay [5] (at 50.0 µM), -11.7%.
As to `CC(C)=NOc1ccc([N+](=O)[O-])cc1[N+](=O)[O-]`, the growth inhibition is 19% in assay [1] (setting [7]); 87% (active) in assay [1] (setting [8]); 89.9% (active) in assay [1] (at 50.0 µM); 11% in assay [2] (setting [7]); 81% (active) in assay [2] (setting [8]); 53% in assay [2] (at 50.0 µM). Also, the growth inhibition is 17% in assay [3] (setting [7]); 84% (active) in assay [3] (setting [8]); 54.1% in assay [3] (at 50.0 µM); 2% in assay [4] (setting [7]); 48% in assay [4] (setting [8]); 30.5% in assay [4] (at 50.0 µM). The growth inhibition is 4% in assay [6] (setting [7]); 81% (active) in assay [6] (setting [8]); 55.3% in assay [6] (at 50.0 µM); 5% in assay [5] (setting [7]); 93% (active) in assay [5] (setting [8]); 71.3% (active) in assay [5] (at 50.0 µM).
Consider `CCc1[nH]c2ccccc2c1N1C(=O)CC2(CCN(Cc3ccccc3)CC2)CC1=O`, for which the growth inhibition is -4% in assay [1] (setting [7]); 1% in assay [1] (setting [8]); 32.1% in assay [1] (at 50.0 µM); 1% in assay [2] (setting [7]); 25% in assay [2] (setting [8]); 6.25% in assay [2] (at 50.0 µM). The growth inhibition in assay [3] (setting [7]) is -75%; in assay [3] (setting [8]), 23%; in assay [3] (at 50.0 µM), 32.4%; in assay [4] (setting [7]) it was -1%; in assay [4] (setting [8]), 2%; in assay [4] (at 50.0 µM), 3.7%. Moreover, the growth inhibition in assay [5] (setting [7]) is -6%; in assay [5] (setting [8]), 10%; in assay [5] (at 50.0 µM), 19.7%.
Turning to `CCSc1nc2ccc(N3C(=O)C=CC3=O)cc2s1`, the growth inhibition in assay [1] (setting [7]) was 88% (active); in assay [1] (setting [8]) it was 100% (active); in assay [1] (at 50.0 µM), 99.7% (active); in assay [2] (setting [7]) it was 93% (active); in assay [2] (setting [8]), 100% (active); in assay [2] (at 50.0 µM), 99.6% (active). Further, the growth inhibition is 34% in assay [4] (setting [7]); 99% (active) in assay [4] (setting [8]); 99.3% (active) in assay [4] (at 50.0 µM); 93% (active) in assay [6] (setting [7]); 99% (active) in assay [6] (setting [8]); 99.6% (active) in assay [6] (at 50.0 µM). Moreover, the growth inhibition in assay [5] (setting [7]) is 98% (active); in assay [5] (setting [8]), 99% (active); in assay [5] (at 50.0 µM) it was 99.3% (active).
For the compound `CC(=O)Nc1ccc2c(c1)Cc1cccc(F)c1-2`, the growth inhibition in assay [1] (setting [7]) was 11%; in assay [1] (setting [8]) it was 14%; in assay [1] (at 50.0 µM), 70.3% (active); in assay [2] (setting [7]), 6%; in assay [2] (setting [8]), 5%; in assay [2] (at 50.0 µM), 17.7%. For the same compound, the growth inhibition in assay [3] (setting [7]) is 14%; in assay [3] (setting [8]), 3%; in assay [3] (at 50.0 µM), 22.4%; in assay [4] (setting [7]) it was 29%; in assay [4] (setting [8]), 7%; in assay [4] (at 50.0 µM), 9.1%. Besides, the growth inhibition is -2% in assay [5] (setting [7]), 1% in assay [5] (setting [8]) and 32.1% in assay [5] (at 50.0 µM).
For `OC(c1ccccc1)C(O)c1ccccc1` (stereo unspecified), the growth inhibition in assay [1] (at 50.0 µM) was 5.85% and 22.8% and 24.1%; in assay [2] (at 50.0 µM) it was -4.45% and -6.3% and 14.8%; in assay [3] (at 50.0 µM), 4.4% and 1.85% and 11.1%; in assay [4] (at 50.0 µM) it was -9.15% and -19.2% and 9.15%; in assay [6] (at 50.0 µM), 9.4% and 11.6% and 15.7%; in assay [5] (at 50.0 µM), 20.1% and 11.9% and 2.4%.
Regarding `Cc1ccc(S(=O)(=O)OCC(O)C(O)COS(=O)(=O)c2ccc(C)cc2)cc1` (stereo unspecified), the growth inhibition in assay [1] (at 50.0 µM) was 35.8% and -13.8% and 12.6%; in assay [2] (at 50.0 µM), -10.2% and -4.45% and -13.8%; in assay [3] (at 50.0 µM), 25.3% and -27.6% and -5.9%; in assay [4] (at 50.0 µM) it was 11.1% and -21.9% and -13.5%; in assay [6] (at 50.0 µM), 9.15% and -12.4% and 6.35%; in assay [5] (at 50.0 µM) it was 26.1% and -1.9% and -2.9%.
Regarding `COC1OC2COC(c3ccccc3)OC2C(O)C1O` (stereo unspecified), the growth inhibition in assay [1] (at 50.0 µM) is -23.9% and 17.1% and 20.4%; in assay [2] (at 50.0 µM), -11.6% and -15.6% and -3.65%; in assay [3] (at 50.0 µM), -3.35% and 7.95% and 0.55%; in assay [4] (at 50.0 µM) it was -29.2% and -46% and -45.3%; in assay [6] (at 50.0 µM) it was -9.35% and -19.9% and -17.4%; in assay [5] (at 50.0 µM), -3.15% and -3.95% and 9.8%.
As for `CCCCCCC(O)(CCCCCC)CCCCCC`, the growth inhibition in assay [1] (setting [7]) is -1%; in assay [1] (setting [8]) it was -34%; in assay [1] (at 50.0 µM), 83.3% (active); in assay [2] (setting [7]), -3%; in assay [2] (setting [8]), -34%; in assay [2] (at 50.0 µM), 32.8%. For the same compound, the growth inhibition was -3% in assay [3] (setting [7]); -31% in assay [3] (setting [8]); 42.8% in assay [3] (at 50.0 µM); 1% in assay [4] (setting [7]); -41% in assay [4] (setting [8]); 23.9% in assay [4] (at 50.0 µM). Besides, the growth inhibition in assay [5] (setting [7]) was 1%; in assay [5] (setting [8]), -31%; in assay [5] (at 50.0 µM), 44.1%.
`c1cc[c]([Ge]([O]c2cccc3cccnc23)([c]2ccccc2)[c]2ccccc2)cc1`: the growth inhibition in assay [1] (setting [7]) is 10%; in assay [1] (setting [8]), 10%; in assay [1] (at 50.0 µM), 73% (active); in assay [2] (setting [7]), 7%; in assay [2] (setting [8]), 7%; in assay [2] (at 50.0 µM), 67%. Besides, the growth inhibition is 6% in assay [4] (setting [7]); 6% in assay [4] (setting [8]); 45.5% in assay [4] (at 50.0 µM); 7% in assay [6] (setting [7]); 7% in assay [6] (setting [8]); 72.2% (active) in assay [6] (at 50.0 µM). The figures for the growth inhibition in assay [5] (setting [7]), in assay [5] (setting [8]) and in assay [5] (at 50.0 µM) were 10%, 10% and 74% (active), respectively.
Take `C/C(=N\OS(=O)(=O)O)SC1OC(CO)C(O)C(O)C1O` (stereo unspecified): the growth inhibition in assay [1] (setting [7]) is 3%; in assay [1] (setting [8]) it was -17%; in assay [1] (at 50.0 µM) it was 3.1%; in assay [2] (setting [7]) it was -2%; in assay [2] (setting [8]), -13%; in assay [2] (at 50.0 µM) it was -4.8%. Moreover, the growth inhibition in assay [3] (setting [7]) was -1%; in assay [3] (setting [8]), 11%; in assay [3] (at 50.0 µM), -7.4%; in assay [6] (setting [7]) it was -2%; in assay [6] (setting [8]), -3%; in assay [6] (at 50.0 µM), -8.15%. In addition, the growth inhibition was 6% in assay [5] (setting [7]), -3% in assay [5] (setting [8]) and -11% in assay [5] (at 50.0 µM).
As to `Oc1cc2c(cc1C(c1ccc(F)cc1)N1CCCCC1)OCO2` (stereo unspecified), the growth inhibition was -1% in assay [1] (setting [7]); 76% (active) in assay [1] (setting [8]); 63% in assay [1] (at 50.0 µM); -5% in assay [2] (setting [7]); 73% (active) in assay [2] (setting [8]); 64.4% in assay [2] (at 50.0 µM). Also, the growth inhibition in assay [3] (setting [7]) is 6%; in assay [3] (setting [8]) it was 77% (active); in assay [3] (at 50.0 µM) it was 85.5% (active); in assay [6] (setting [7]) it was -8%; in assay [6] (setting [8]) it was 54%; in assay [6] (at 50.0 µM), 84.4% (active). In addition, the growth inhibition in assay [5] (setting [7]) is -1%; in assay [5] (setting [8]), 88% (active); in assay [5] (at 50.0 µM) it was 59.3%.
With `C(=P(c1ccccc1)(c1ccccc1)c1ccccc1)[P+](c1ccccc1)(c1ccccc1)c1ccccc1`, the growth inhibition in assay [1] (setting [7]) is 98% (active); in assay [1] (setting [8]), 99% (active); in assay [1] (at 50.0 µM), 99.3% (active); in assay [2] (setting [7]), 99% (active); in assay [2] (setting [8]) it was 100% (active); in assay [2] (at 50.0 µM), 99.3% (active). Besides, the growth inhibition in assay [3] (setting [7]) was 99% (active); in assay [3] (setting [8]), 99% (active); in assay [3] (at 50.0 µM), 99.3% (active); in assay [6] (setting [7]), 98% (active); in assay [6] (setting [8]), 99% (active); in assay [6] (at 50.0 µM) it was 99% (active). The growth inhibition in assay [5] (setting [7]) was 99% (active); in assay [5] (setting [8]) it was 99% (active); in assay [5] (at 50.0 µM), 99.2% (active).

Values taken from PubChem BioAssay (NCI).
